# Screening results deposited in PubChem by National Center for Advancing Translational Sciences (NCATS).
# TDP1 block: inhibitors of human tyrosyl-DNA phosphodiesterase TDP1 | Q9NUW8 | recombinant TDP1, AlphaScreen DNA substrate cleavage | Potency, µM (doses to about 130 µM), for inactives: at the top dose activity change, negative = inhibition, actives largely listed as inhibitors | 350,000 compounds, 0.28% hits; note: potency is the fitted concentration of half-maximal effect; % is set by controls: 0 for no effect and ±100 for the full control effect; nearly all actives have a fitted effect of over 40% in size
# Target sequence (Q9NUW8 whole entry, looked up): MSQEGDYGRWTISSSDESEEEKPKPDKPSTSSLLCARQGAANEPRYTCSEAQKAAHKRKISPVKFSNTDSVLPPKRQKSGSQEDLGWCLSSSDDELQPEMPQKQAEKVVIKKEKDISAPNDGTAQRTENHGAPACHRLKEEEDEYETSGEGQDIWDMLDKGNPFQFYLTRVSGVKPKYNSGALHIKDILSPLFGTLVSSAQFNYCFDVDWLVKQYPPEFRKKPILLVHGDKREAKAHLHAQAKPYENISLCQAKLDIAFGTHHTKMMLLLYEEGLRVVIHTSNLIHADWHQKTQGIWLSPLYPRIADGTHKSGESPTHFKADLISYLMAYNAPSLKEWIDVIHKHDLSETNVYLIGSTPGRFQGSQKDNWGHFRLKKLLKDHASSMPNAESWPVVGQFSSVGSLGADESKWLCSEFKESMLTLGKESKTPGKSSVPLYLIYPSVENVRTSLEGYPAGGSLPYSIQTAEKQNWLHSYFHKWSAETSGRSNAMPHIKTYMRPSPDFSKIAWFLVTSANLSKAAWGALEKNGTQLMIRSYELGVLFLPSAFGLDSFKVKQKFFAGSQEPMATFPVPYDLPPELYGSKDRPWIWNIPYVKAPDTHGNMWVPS
#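 Signal: AlphaScreen proximity between streptavidin donor and anti-FITC acceptor beads on intact substrate. Reaction: Tdp1 1 nM, substrate 15 nM final, 5 min RT after 15 min compound preincubation.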
# HepG2 viability: counter-screen for TGF-b inhibitors: cytotoxicity in HepG2 cells | AID 588856 | 410,000 compounds, 0.76% hits | HepG2 CAGA-GFP viability, ATP luminescence, 18 h | Potency, µM (series often up to 46.1 µM), without a hit: at the top dose activity change, negative = cytotoxicity, hits mostly cytotoxic; note: potency is the fitted concentration of half-maximal effect
#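 HepG2 CAGA-GFP cells (1000/well, DMEM with 1% FBS) received compound, then TGF-beta at 500 pg/mL final, and were incubated 18 hours at 37 degrees C. Viability was read by CellTiter-Glo luminescence. Media-only wells were set as complete cell-killing and DMSO as no toxicity.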
# TDP1 cell noCPT: qHTS for Inhibitors of human tyrosyl-DNA phosphodiesterase 1 (TDP1): qHTS in cells in absence of CPT | DT40 Tdp1-/- hTDP1 cells, no CPT, ATP luminescence, 48 h | Potency, µM (highest dose often 46.2 µM), for inactives: at the highest dose activity change, negative = growth inhibition, hits mostly inhibitors | 420,000 compounds, 15% hits | AID 686978, 2013; note: potency is the fitted concentration of half-maximal effect; % is set by controls: 0 for no effect and ±100 for the full control effect; nearly all actives have a fitted effect of over 55% in size
#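 Cells were dispensed at 400 per well, compounds added by pin tool, plates incubated ≥48 hr at 37 °C, then CellTiter-Glo added for 30 min at room temperature before luminescence reading. Line: DT40 Tdp1-/- complemented with hTDP1; camptothecin omitted.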
# IL1B secr inh: inflammasome signaling inhibition, IL-1 beta readout. THP-1 LPS/ATP IL-1B secretion, AlphaLISA, 16 h; stronger effect = lower value. 360,000 compounds, 4.7% hits. activity change, % at 57.5 µM; in the data active = activity change below about -50%; inconclusive = mostly about -30% to -49%; note: % is set by controls: 0 for no effect and ±100 for the full control effect
#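 Secreted IL-1B measured by AlphaLISA bead assay after 16 h compound exposure of THP-1 cells; compounds (final up to 57.5 uM) added 1 h before LPS (250 ng/mL) and ATP (1.25 mM) stimulation; lower signal means less secretion.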
# TGFb inhibitor: blocks TGF-b signaling; AID 588855; HepG2 CAGA-GFP TGF-b/SMAD3 reporter, GFP fluorescence, 18 h; TGF-beta stimulated, 500 pg/mL final; Potency, µM (doses to about 46.1 µM), inactives show top-dose activity, negative = inhibition, most hits filed as inhibitors; 410,000 compounds, 1.2% hits; note: potency is the fitted concentration of half-maximal effect; % is set by controls: 0 for no effect and ±100 for the full control effect; nearly all actives have a fitted effect of over 65% in size
#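 HEPG2 CAGA-GFP cells (1000/well, DMEM with 1% FBS) were pre-incubated 2 h at 37 degrees C, given compound by pin tool, then stimulated with TGF-beta at 500 pg/mL final for 18 h before per-cell GFP fluorescence imaging.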
# TDP1 cell CPT: growth inhibition of DT40 Tdp1-/-;hTDP1 cells with camptothecin (screen for TDP1 inhibitors). chicken DT40 Tdp1-/-;hTDP1 cells + 20 nM CPT, ATP luminescence, 48 h. Potency, µM (titrated, usually from 46.2 µM), without a hit: top-dose activity change, negative = growth inhibition, hits mostly inhibitors. 420,000 compounds, 12% hits. AID 686979; note: potency is the fitted concentration of half-maximal effect; % is set by controls: 0 for no effect and ±100 for the full control effect; nearly all actives have a fitted effect of over 55% in size
#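 Chicken DT40 Tdp1-/- cells stably complemented with human TDP1 were seeded at 400 cells/well in medium containing 20 nM camptothecin, exposed to pin-transferred compounds, and grown at 37 °C for at least 48 hr. Viability was read as ATP luminescence.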
# * = called active by the depositor; i = inactive; u = inconclusive; x = no result shown; ! = not active in a repeat; [ ] = another dose, or the depositor's remark. Rows were chosen to be rich in hits. Some 19% of all compounds tested hit in one or more screens of this group. Unless noted, calls come from the whole dose curve; as a rule, active = well fitted curve in the direction sought with a large enough effect; inconclusive = small, poorly fitted or top-dose-only effect, or another doubt; inactive = no such curve, though single readings can be large; an effect the other way counts as inactive or inconclusive.
SMILES,TDP1 block,HepG2 viability,TDP1 cell noCPT,IL1B secr inh,TGFb inhibitor,TDP1 cell CPT
CCCCCCN(C(=O)CCCCCN1C(=O)NC(C2CCCCC2)C(C(=O)OCc2ccccc2)=C1C)C(C(=O)NCCCC)c1ccc(OCC(=O)OC)c(C(=O)OC)c1 (configuration not stated),-4%,x,x,x,x,x
Cc1ccc(-c2nnc(N3CCOCC3)c3ccccc23)cc1S(=O)(=O)N(C)C,x,-43%,-13%,-6,23%,-24%
COC(=O)N1C(=O)[C@@](c2ccccc2)(C(C)C)N1C(=O)OC,x,-47%,u,u,u,16µM*
N#CC1=C2SCN(C3CCCCC3)CN2C(=O)CC1c1c(F)cccc1Cl (configuration not stated),0%,-36%,u,x,-22%,u
CCc1cc2c(cc3c(=O)n(CCCC(=O)NCc4ccccc4Cl)nc(CC)n32)s1,8%,4%,23µM*,x,-25%,u
COc1cc(CC(=O)N2CCN(S(=O)(=O)c3ccc(C(C)C)cc3)CC2)cc(OC)c1OC,x,-2%,21µM*,-11,-1%,21µM*
CC(=O)N1CCc2cc(Br)cc(S(=O)(=O)CCC(=O)N3CCN(c4cccc(C)c4C)CC3)c21,0%,-42%,u,x,u,16µM*
COc1cccc(C(=O)NCC(c2ccc3c(c2)OCO3)N2CCN(c3ccc(F)cc3)CC2)c1 (configuration not stated),x,-21%,10µM*,-24,-1%,15µM*
O=c1cc(CN2CCN(c3ccc(F)cc3)CC2)c2cc3c(cc2o1)CCCC3,-2%,-16%,u,35,-14%,18µM*
C[C@@H](Cc1cccc(C(F)(F)F)c1)NCCOC(=O)c1ccccc1,10%[21 µM],x,x,x,x,x
CC1(Oc2ccc3ccccc3c2)CCN(Cc2cccn2-c2nccs2)C1 (configuration not stated),x,-33%,23µM*,-18,u,29µM*
COc1ccc(N2CCN(C(=O)C3CCN(S(=O)(=O)c4ccc5c(c4)oc(=O)n5C)CC3)CC2)cc1,7%,1%,9.2µM*,4,-2%,u
CC(C)CCNC(=O)c1ccc2c(c1)N(Cc1ccccc1)C(=O)CS2=O (configuration not stated),2%,-28%,u,-2,0%,21µM*
O=C1[C@@H]2[C@H]3CC[C@H](C3)[C@@H]2C(=O)N1CCCCN1CCN(c2ncccn2)CC1,x,x,-17%,x,x,6%
COc1ccc(-c2csc(C(C)(O)c3ccc(F)c(F)c3)n2)cc1OC (configuration not stated),x,-19%,u,0,-9%,18µM*
COc1ccc(NC(=O)c2c(Cl)n(C)c3ccccc23)cc1,-1%,-14%,8.2µM*,18,10%,8.2µM*
CCOc1ccc2oc(=O)cc(CN3CCN(C(=O)c4cccc(Cl)c4)CC3)c2c1,9%,-35%,u,x,u,-30%
CNC(=S)N1CCN(c2ccc(Cl)c(Cl)c2)CC1,5%,-23%,16µM*,-58*,-16%,23µM*
Cc1ccc2c(CC(=O)Nc3cccc(C(F)(F)F)c3)coc2c1,-1%,-51%,u,x,u,16µM*
Cn1c(=O)cc(SCC(=O)Nc2ccccn2)c2ccccc21,3%,-27%,-8%,25,-13%,-13%
COc1ccc(CNC(=O)CN(Cc2ccc(OC)cc2)C(=O)CCC(=O)Nc2nccs2)cc1,x,0%,-14%,0,-2%,-5%
CCOC(=O)c1[nH]c(C)c(CCC(=O)Nc2c(C)cc(C)cc2C)c1C,5%,-2%,21µM*,x,8%,u
[O]=[Bi][O]C(=O)[O][Bi]=[O],0%,x,1%,x,x,u
O=C(CSc1nnc(-c2ccccc2)o1)c1cccc([N+](=O)[O-])c1,3%,2%,u,x,u,-12%
COc1ccc(C(=O)/C=C/c2ccc3c(c2)OCCO3)cc1,4%,-12%,u,-93*,0%,u
SMILES,TDP1 block,HepG2 viability,TDP1 cell noCPT,IL1B secr inh,TGFb inhibitor,TDP1 cell CPT
Cc1ccc(-n2nnc(-c3nccn3C)n2)cc1,4%,-32%,21µM*,11,1%,23µM*
N#CCCN(Cc1cccnc1)S(=O)(=O)c1ccc2ccccc2c1,0%,10µM*,-26%,2,-3%,u
O=C(CN(C(=O)c1csnn1)c1cccc2c1CCCC2)NC1CCCC1,-1%,0%,-14%,9,5%,7%
CCN(Cc1nc2cc(Cl)ccc2c(=O)[nH]1)C(=O)c1ccc(C)c(NC(=O)c2ccco2)c1,2%,-10%,2%,-1,-15%,-1%
Cc1cc(Cl)ccc1Nc1ncnc2onc(C)c12,-2%,1%,u,x,-11%,u
COc1ccc(C2C3C=CCC(C)C3C(=O)N2Cc2ccccc2)cc1Cl (configuration not stated),4%,-35%,x,x,u,x
Cn1nnnc1SCCCNCc1cccc(OCc2ccc(F)cc2)c1,-2%,-21%,23µM*,x,-5%,u
CCN(CC)c1ccc2cc(C(=O)Nc3ccccn3)c(=O)oc2c1,3%,-37%,u,-9,0%,4.5µM*!
O=C(COC(=O)Cc1ccc(Cl)c(Cl)c1)NCc1ccco1,0%,3%,-17%,-10,-10%,-8%
COc1ccc(-c2nc(-c3ccccc3)oc2Nc2ccccc2C)cc1,4%,x,x,x,x,x
Cc1onc(-c2ccccc2)c1C(=O)NNC(=S)NC(=O)c1ccc2c(c1)OCO2,12%,-17%,1.6µM*,58,u,-94%
Cc1ccc(C)c(S(=O)(=O)c2nnn3c2nc(N2CCCCC2)c2sccc23)c1,0%,-6%,u,x,u,u
